# Measurements taken from the antibiotic and cytotoxicity screens of Wong et al. (2023).
# The whole screen tested about 39,000 compounds, of which about 1,500 (3.8%) were called active. The sample as a whole holds a higher share of actives than the screen did.
# Test system: HSkMC (human skeletal muscle cells)
# Assay: cytotoxicity call (relative viability < 0.9)
# Conditions: 10 µM
row,SMILES,cytotoxicity call
1,O=C(CN1CCOCC1)NCC[C@@H]1CC[C@H](NC(=O)Cc2ccccn2)[C@@H](CO)O1,inactive
2,Cc1cc(C(=O)Nc2cccc3c2O[C@H](CN(C)S(=O)(=O)c2ccc(F)cc2)[C@H](C)CN([C@H](C)CO)C3=O)n(C)n1,inactive
3,Cc1cnc(Nc2ccc(F)cc2Cl)nc1-c1c[nH]c(C(=O)N[C@H](CO)c2cccc(Cl)c2)c1,active
4,C=CCC[C@H](Cc1ccc(F)cc1)C(=O)OC[C@H](Cc1c[nH]c2ccccc12)NC(=O)[C@H](CC=C)CC(=O)N[C@@H](CO)Cc1ccccc1,inactive
5,C[C@@H]1CN([C@H](C)CO)C(=O)c2cc(NC(=O)Nc3ccc(F)cc3)ccc2O[C@H]1CN(C)Cc1ccc(Cl)c(Cl)c1,inactive
6,CCN(CC)CCCCNc1ncc2cc(-c3c(Cl)cccc3Cl)c(NC(=O)NC(C)(C)C)nc2n1,inactive
7,Cc1noc(C)c1S(=O)(=O)N(C)C[C@@H]1OCCCC[C@@H](C)Oc2ccc(NC(=O)Nc3ccccc3)cc2C(=O)N([C@@H](C)CO)C[C@@H]1C,inactive
8,C[C@@H]1CN([C@@H](C)CO)C(=O)Cc2cc(NC(=O)Nc3ccc(C(F)(F)F)cc3)ccc2O[C@@H]1CN(C)C(=O)Nc1cccc2ccccc12,active
9,C[C@@H]1CCCCO[C@@H](CN(C)Cc2ccc(C(F)(F)F)cc2)[C@@H](C)CN([C@H](C)CO)C(=O)c2cc(NC(=O)Nc3ccc(C(F)(F)F)cc3)ccc2O1,inactive
10,O=C(Nc1ccccc1)Nc1ccccc1,inactive
11,CS(=O)(=O)Nc1ccc2c(c1)[C@@H]1C[C@@H](CC(=O)NCc3ccc(-c4ccccc4)cc3)O[C@@H](CO)[C@@H]1O2,active
12,C[C@@H]1CN([C@@H](C)CO)C(=O)c2cc(NC(=O)CCN3CCOCC3)ccc2O[C@@H]1CN(C)C(=O)Nc1ccc2c(c1)OCO2,inactive
13,COc1cccc(NC(=O)N(C)C[C@H]2Oc3cc(C#Cc4ccncc4)ccc3S(=O)(=O)N([C@H](C)CO)C[C@@H]2C)c1,inactive
14,C[C@@H]1CN([C@H](C)CO)C(=O)c2cc(NC(=O)CCC(F)(F)F)ccc2O[C@@H](C)CCCCO[C@@H]1CN(C)Cc1ccc(Cl)c(Cl)c1,active
15,COc1ccc(S(=O)(=O)Nc2ccc3c(c2)C(=O)N([C@H](C)CO)C[C@H](C)[C@@H](CN(C)Cc2ccc(Cl)c(Cl)c2)O3)cc1,inactive
16,COc1ccc2c3c([nH]c2c1)[C@H](CO)N(C[C@]13CCN(CC1)CC1CCCC1)C(=O)CN1CCOCC1,inactive
17,C[C@H]1CN([C@@H](C)CO)C(=O)Cc2cc(NC(=O)Nc3ccccc3)ccc2O[C@H]1CN(C)Cc1ccc(C(F)(F)F)cc1,active
18,CO[C@@H]1CN(C)C(=O)c2cc(NS(C)(=O)=O)ccc2OC[C@H](C)N(C(=O)C2CCCCC2)C[C@@H]1C,inactive
19,O=C(C[C@@H]1CC[C@@H]2NC[C@H](O)COC[C@H]2O1)NCCN1CCCCC1,inactive

row,SMILES,cytotoxicity call
1,C[C@@H]1CN([C@@H](C)CO)C(=O)c2cc(NC(=O)Nc3ccccc3)ccc2O[C@@H]1CN(C)C(=O)Nc1cccc2ccccc12,active
2,C[C@H]1CCCCO[C@@H](CN(C)S(=O)(=O)c2cccs2)[C@@H](C)CN([C@@H](C)CO)C(=O)c2cc(NC(=O)NC3CCCCC3)ccc2O1,inactive
3,COCC#Cc1cnc2c(c1)C(=O)N([C@@H](C)CO)C[C@H](C)[C@@H](CN(C)C(=O)CN1CCOCC1)O2,inactive
4,C[C@H]1CCCCO[C@@H](CN(C)Cc2ccc3c(c2)OCO3)[C@@H](C)CN([C@@H](C)CO)C(=O)c2cc(NC(=O)Nc3ccc(C(F)(F)F)cc3)ccc2O1,active
5,COc1cccc(NC(=O)N[C@@H]2C=C[C@@H](CC(=O)N3CCN(C)CC3)O[C@H]2CO)c1,inactive
6,CO[C@H]1O[C@H](CO)[C@@H](OC(=O)Nc2ccccc2-c2ccccc2)[C@H](OC(=O)Nc2ccccc2-c2ccccc2)[C@@H]1OC(=O)Nc1ccccc1-c1ccccc1,inactive
7,O=C(C[C@H]1C=C[C@H](NC(=O)CN2CCOCC2)[C@@H](CO)O1)NC1CCCCC1,inactive
8,C[C@@H]1CCCCO[C@H](CN(C)Cc2ccc(C(F)(F)F)cc2)[C@@H](C)CN([C@H](C)CO)C(=O)c2cc(NC(=O)NC3CCCCC3)ccc2O1,inactive
9,C[C@@H]1CCCCO[C@H](CN(C)C(=O)Nc2ccccc2)[C@H](C)CN([C@@H](C)CO)C(=O)c2cc(NS(=O)(=O)c3ccccc3)ccc2O1,inactive
10,C[C@H](CO)N1C[C@H](C)[C@H](CN(C)S(=O)(=O)c2ccc(Cl)cc2)OCCCC[C@H](C)Oc2ccc(NC(=O)Nc3ccc(C(F)(F)F)cc3)cc2C1=O,inactive
11,C[C@@H]1CN([C@H](C)CO)C(=O)c2cc(NC(=O)Nc3cccc4ccccc34)ccc2O[C@H]1CN(C)Cc1ccc(Oc2ccccc2)cc1,inactive
12,C[C@@H]1CCCCO[C@@H](CN(C)CC2CC2)[C@H](C)CN([C@H](C)CO)C(=O)c2cc(NC(=O)Cc3ccccc3)ccc2O1,inactive
13,C[C@H]1CCCCO[C@H](CN(C)Cc2ccc(C(F)(F)F)cc2)[C@@H](C)CN([C@@H](C)CO)C(=O)c2cc(NS(=O)(=O)c3ccc(F)cc3)ccc2O1,inactive
14,COc1ccc(COC[C@]23NC(=S)N(C(=O)c4ccccc4)[C@H](c4ccccc4O2)[C@H]3CO[Si](C)(C)C(C)(C)C)cc1,inactive
15,C[C@H](CO)N1C[C@H](C)[C@@H](CN(C)C(=O)Nc2cc(F)ccc2F)Oc2cc(/C=C/c3ccccc3)ccc2S1(=O)=O,inactive
16,O=C(Nc1cc(Cl)cc(Cl)c1O)c1c(O)c(Cl)cc(Cl)c1Cl,inactive
17,c1nc(N2CCOCC2)nc(N2CCOCC2)n1,inactive
18,Cc1noc(C)c1S(=O)(=O)N(C)C[C@H]1Oc2ccc(NS(C)(=O)=O)cc2CC(=O)N([C@H](C)CO)C[C@@H]1C,inactive
19,NCCNc1cccc2ccccc12,inactive
